In the test the target is Estrogen receptor (Homo sapiens) (UniProt P03372). Description: ERalpha ligand binders by competition, primary screen, cell-based, Cos7 ERalpha-GFP, flow cytometry (AID 1211).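 Further: 0% = DMSO vehicle wells and 100% = no E2-Alexa633 signal left.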 The following applies: fluorescent ligand competition, stronger effect = higher value.

Drawing on PubChem BioAssay AID1211 (NMMLSC, 2008), this text covers inhibition of ligand binding for 34 compounds.

The source made the active and inactive calls. How the calls were made is not given here.

Sequence of Estrogen receptor (Homo sapiens) (P03372 whole entry, looked up): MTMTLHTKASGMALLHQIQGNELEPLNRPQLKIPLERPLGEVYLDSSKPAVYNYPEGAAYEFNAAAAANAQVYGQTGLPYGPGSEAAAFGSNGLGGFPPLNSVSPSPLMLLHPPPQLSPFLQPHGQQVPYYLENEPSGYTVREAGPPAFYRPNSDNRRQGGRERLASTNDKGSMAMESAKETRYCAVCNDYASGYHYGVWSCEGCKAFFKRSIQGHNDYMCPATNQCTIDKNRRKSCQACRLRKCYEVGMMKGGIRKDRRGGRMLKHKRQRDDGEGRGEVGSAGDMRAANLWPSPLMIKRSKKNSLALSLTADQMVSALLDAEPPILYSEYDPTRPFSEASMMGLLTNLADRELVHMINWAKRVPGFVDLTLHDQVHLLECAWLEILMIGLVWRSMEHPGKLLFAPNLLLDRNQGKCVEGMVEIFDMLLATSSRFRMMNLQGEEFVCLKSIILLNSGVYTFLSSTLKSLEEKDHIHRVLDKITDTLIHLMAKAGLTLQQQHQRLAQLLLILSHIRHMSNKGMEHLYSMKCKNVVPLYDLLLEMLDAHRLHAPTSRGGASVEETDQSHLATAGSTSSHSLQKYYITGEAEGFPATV

With `COc1ccc(NC(=O)CN(c2ccccc2)S(=O)(=O)N(C)C)cc1OC`, the inhibition of ligand binding by setting is: (at 10 µM) 16% (inactive); (binding inhibition, at 0.1 µM) 16%.

For the compound `CCc1nc2sc3ccccc3c(=O)c2c(=O)n1Cc1ccco1`, the inhibition of ligand binding is 0% (inactive) (at 10 µM) and 23% (binding inhibition, at 0.1 µM).

Consider `CCC(Sc1ncnc2sc(C)c(C)c12)C(=O)OC` (stereo not drawn), for which the inhibition of ligand binding is, setting by setting: (at 10 µM) 38% (inactive); (binding inhibition, at 0.1 µM) 30%.

Take `Cc1cccc2cc(C(c3nnnn3C(C)(C)C)N(Cc3ccco3)CC3CCCO3)c(=O)[nH]c12` (stereo not drawn): the inhibition of ligand binding by setting is: (at 10 µM) 31% (inactive); (binding inhibition, at 0.1 µM) 7%.

Regarding `COC1=C/C(=C/c2c(N)n3cc(C)sc3nc2=O)C=CC1=O`, the inhibition of ligand binding runs as follows: (at 10 µM) 34% (inactive); (binding inhibition, at 0.1 µM) 10%.

As to `COc1cccc2cc3c(=O)n(-c4ccccc4)nc-3oc12`, the inhibition of ligand binding (at 10 µM) was 47% (inactive) and the inhibition of ligand binding (binding inhibition, at 0.1 µM) was 23%.

For the compound `O=S(=O)(NCc1csc(-c2cccnc2)n1)c1ccc(Cl)s1`, the inhibition of ligand binding (at 10 µM) is 45% (inactive) and the inhibition of ligand binding (binding inhibition, at 0.1 µM) was 6%.

`Nc1ccc(-c2nc3ccc([N+](=O)[O-])cc3[nH]2)cc1`: the inhibition of ligand binding reads like this: (at 10 µM) 36% (active); (binding inhibition, at 0.1 µM) 82%.

In the case of `C=CCn1c(SCC(=O)NC(=O)NCc2ccco2)nc2sc(CC)cc2c1=O`, the inhibition of ligand binding is, setting by setting: (at 10 µM) 10% (inactive); (binding inhibition, at 0.1 µM) 3%.

Consider `CC(C)c1ccc2c(c1)[C@H]1OCC[C@H]1[C@@H](c1cccs1)N2`, for which the inhibition of ligand binding is, setting by setting: (at 10 µM) 0% (inactive); (binding inhibition, at 0.1 µM) 20%.

For the compound `CCOc1cccc2cc(-c3nnc(NCc4ccco4)s3)c(=O)oc12`, the inhibition of ligand binding reads like this: (at 10 µM) 47% (inactive); (binding inhibition, at 0.1 µM) 61%.

Turning to `Oc1ccc(-c2nnc(-c3ccccc3)c(-c3ccccc3)n2)cc1`, the inhibition of ligand binding is 47% (inactive) (at 10 µM) and 51% (binding inhibition, at 0.1 µM).

In the case of `CCN1CCN(Cc2c(O)c(Cl)cc3c(C)cc(=O)oc23)CC1`, the inhibition of ligand binding is, setting by setting: (at 10 µM) 31% (inactive); (binding inhibition, at 0.1 µM) 28%.

As to `CCn1c(=NC(=O)c2ccc(N3C(=O)CCC3=O)cc2)sc2c(OC)ccc(OC)c21`, the inhibition of ligand binding (at 10 µM) was 66% (active) and the inhibition of ligand binding (binding inhibition, at 0.1 µM) was 32%.

`O=c1oc2ccccc2cc1-c1ccc(O)cc1O`: the inhibition of ligand binding runs as follows: (at 10 µM) 33% (inactive); (binding inhibition, at 0.1 µM) 18%.

As to `CCN(CC)c1ccc(-c2nn3c(-c4ccccc4OC)nnc3s2)cc1`, the inhibition of ligand binding was 40% (inactive) (at 10 µM) and 25% (binding inhibition, at 0.1 µM).

On to `COc1cc(CCC(=O)OCC(=O)Nc2ncc(Cl)cc2Cl)cc(OC)c1OC`, for which the inhibition of ligand binding by setting is: (at 10 µM) 3% (inactive); (binding inhibition, at 0.1 µM) 27%.

On to `COc1cc(NC(=O)c2cccs2)c(C(=O)OCC(=O)NCc2ccco2)cc1OC`, for which the inhibition of ligand binding (at 10 µM) is 22% (inactive) and the inhibition of ligand binding (binding inhibition, at 0.1 µM) was found to be 20%.

With `CCO/C([O-])=N/c1c[n+](N2CCOCC2)no1`, the inhibition of ligand binding by setting is: (at 10 µM) 0% (inactive); (binding inhibition, at 0.1 µM) 12%.

With `CC1CCc2c(sc(NC(=O)c3ccc(Cn4cc([N+](=O)[O-])cn4)o3)c2C#N)C1` (stereo not drawn), the inhibition of ligand binding (at 10 µM) was 44% (inactive) and the inhibition of ligand binding (binding inhibition, at 0.1 µM) is 39%.

For the compound `Cn1c(SCC(=O)Nc2sccc2C#N)nnc1-c1ccccc1`, the inhibition of ligand binding by setting is: (at 10 µM) 17% (inactive); (binding inhibition, at 0.1 µM) 24%.

In the case of `CCCN(CCC)S(=O)(=O)c1ccc(NC(=O)Cc2cccs2)cc1`, the inhibition of ligand binding is, setting by setting: (at 10 µM) 34% (inactive); (binding inhibition, at 0.1 µM) 18%.

With `CC1CCN(S(=O)(=O)c2ccc(NC(=O)Cc3cccs3)cc2)CC1`, the inhibition of ligand binding runs as follows: (at 10 µM) 62% (inactive); (binding inhibition, at 0.1 µM) 56%.

Take `COc1cc(C2CC(=O)c3c(ccc4ccccc34)N2)ccc1O` (stereo not drawn): the inhibition of ligand binding runs as follows: (at 10 µM) 0% (inactive); (binding inhibition, at 0.1 µM) 12%.

As for `CC(=O)c1ccc(NC(=S)N2CCCC(CO)C2)cc1` (stereo not drawn), the inhibition of ligand binding was 13% (inactive) (at 10 µM) and 1% (binding inhibition, at 0.1 µM).

In the case of `O=C(Cc1cn2ccsc2n1)OCc1nc2ccccc2s1`, the inhibition of ligand binding is 26% (inactive) (at 10 µM) and 18% (binding inhibition, at 0.1 µM).

Take `Cc1nc2ccccc2c(=O)n1/N=C/c1c(O)ccc2oc3c(c12)CCCC3`: the inhibition of ligand binding was 48% (inactive) (at 10 µM) and 52% (binding inhibition, at 0.1 µM).

`CCOc1ccc(N=C2NC(=O)S/C2=C\c2ccc(OC)cc2)cc1`: the inhibition of ligand binding (at 10 µM) is 39% (inactive) and the inhibition of ligand binding (binding inhibition, at 0.1 µM) came to 26%.

Consider `O=S(=O)(Nc1ncnc2sc3c(c12)CCC3)c1ccc2ccccc2c1`, for which the inhibition of ligand binding is 28% (inactive) (at 10 µM) and 37% (binding inhibition, at 0.1 µM).

Regarding `O=C(Cc1cccs1)Nc1nnc(Cc2ccccc2)s1`, the inhibition of ligand binding by setting is: (at 10 µM) 33% (inactive); (binding inhibition, at 0.1 µM) 31%.

Turning to `CC(=O)OC1CC(C)(C)N(OC(=O)c2ccc(N)cc2)C(C)(C)C1`, the inhibition of ligand binding reads like this: (at 10 µM) 6% (inactive); (binding inhibition, at 0.1 µM) 7%.

`O=C(Nc1sc2c(c1C(=O)O)CCC2)c1ccccc1`: the inhibition of ligand binding by setting is: (at 10 µM) 15% (inactive); (binding inhibition, at 0.1 µM) 61%.

As for `COc1ccc(/C=N/NC(=O)c2nc(-c3ccccc3)n(-c3ccccc3)n2)c(O)c1`, the inhibition of ligand binding reads like this: (at 10 µM) 41% (inactive); (binding inhibition, at 0.1 µM) 52%.

In the case of `Cc1cccc(N2CSC3=C(C#N)C(c4ccc(C)o4)CC(=O)N3C2)c1` (stereo not drawn), the inhibition of ligand binding reads like this: (at 10 µM) 27% (inactive); (binding inhibition, at 0.1 µM) 13%.
